Measurements taken from ChEMBL document CHEMBL1157539, “Thousands of chemical starting points for antimalarial lead identification” (Nature, 2010).

Test system: Plasmodium falciparum
Assay: GSK_TCMDC: Inhibition of Plasmodium falciparum 3D7 in whole red blood cells, using parasite LDH activity as an index of growth. Test compounds present at 2uM
Format: functional

Point of comparison: `CCc1cn2c3c(cc(C(=O)N[C@@H](Cc4ccccc4)[C@H](O)CNC(C)C)cc13)N(C)S(=O)(=O)C2.O=CO`, Inhibition 98%. Against it:
- NC1CCN(Cc2cccc(-c3ccc(-c4nc5cc(F)ccc5[nH]4)cc3)c2)C1.O=C(O)C(F)(F)F (stereo unspecified) — higher, 99%
- COc1ccc2nccc(N3CCC(NCCNCc4ccc5c(n4)NC(=O)CO5)C3)c2n1.Cl (stereo unspecified) — higher, 100%
- COc1ccc(Br)cc1/C=C/C(=O)Nc1ccc(C2CCN(C)CC2)cc1.O=CO — higher, 100%
- Cc1cccc2nc(-c3ccc(-c4cccc(CN5CCC(N)C5)c4)s3)[nH]c12.O=C(O)C(F)(F)F (stereo unspecified) — lower, 95%
- Cc1cccc2nc(-c3ccc(-c4cccc(NC(=O)c5cnn6cccnc56)c4)cc3)[nH]c12 — lower, 91%

Test system: Plasmodium falciparum
Assay: GSK_TCMDC: Inhibition of Plasmodium falciparum Dd2 in whole red blood cells, using parasite LDH activity as an index of growth. Test compounds present at 2uM
Format: functional

Point of comparison: `Cc1c(C(=O)Nc2cc(Sc3ccc(F)cc3)cc([N+](=O)[O-])c2)sc2ncn(Cc3cccc(F)c3)c(=O)c12`, Inhibition 53%. Against it:
- O=C(NC1CCN(c2ccnc3cc(Cl)ccc23)C1)c1ccc(F)cc1.O=C(O)C(F)(F)F (stereo unspecified) — higher, 97%
- Cc1cccc(C(=O)N2CCN(Cc3cccc(NC(=O)c4cccs4)c3)CC2)c1.O=C(O)C(F)(F)F — higher, 95%
- N#Cc1cncc(-c2nc3c(N4CCN(c5cnccn5)CC4)cccc3n2CCNCc2ccccc2)c1.O=C(O)C(F)(F)F — lower, 31%
- CCCN1CCN(CC(O)CNC(=O)Nc2ccc(Br)cc2)CC1.O=C(O)C(F)(F)F (stereo unspecified) — higher, 100%
- CCOc1cc(O)c(-c2nc(N)ncc2-c2ccc3c(c2)OCCO3)cc1CC — higher, 68%
- CCCCCCCCOc1c(OCC)cc(Cc2cnc(N)nc2N)cc1OCC — lower, 0%
- CS(=O)(=O)c1ccc(CCNCc2ccc(-c3ccc(CN(C(=O)c4ccco4)C4CCN(Cc5ccccc5)CC4)cc3)nc2)cc1.O=C(O)C(F)(F)F — lower, 38%
- CN(C)c1ccnc2ccc(NC(=O)Nc3ccnc4ccccc34)cc12 — higher, 99%
- COc1ccc(Cl)cc1C(=O)Nc1ccc(-c2nc3ccccc3[nH]2)cc1 — lower, 39%
- O=C(N[C@H]1CCN(Cc2ccc(OCCCN3CCCCC3)cc2)C1)c1ccc(Cl)c(Cl)c1 — lower, 36%
- COc1ccc2nc(-c3cc(-c4ccc(NC(C)=O)cc4)cnc3N)[nH]c2c1 — higher, 73%
- COc1c(C2=CCN(CCCCNC(=O)c3ccc(-c4ccc(C#N)cc4)cc3)CC2)ccc2c1CCCC2 — higher, 82%
- Cn1c(NC(=O)C2CCC(CNC(=O)c3ccc(O)c(-c4cccc([N+](=O)[O-])c4)c3)CC2)nc2ccccc21 (stereo unspecified) — higher, 97%
- Cl.O=S(=O)(c1ccc(OCc2ccc(Cl)cc2)cc1)c1cc2c(cc1O)CCN(C1CCC1)CC2 — higher, 63%
- COC(=O)c1cccc(CNCc2cccc(-c3cccc(-c4nc5ccccc5[nH]4)c3)c2)c1.O=C(O)C(F)(F)F — higher, 58%
- Cc1cc2nc(-c3ccc(OCC(=O)NCc4cccc(C(F)(F)F)c4)cc3)[nH]c2cc1C — lower, 1%
- CC(C)CCN1CCC(Oc2cccc(NC(=O)c3ccc(C(F)(F)F)cc3)c2)CC1.O=C(O)C(F)(F)F — lower, 6%
- CCN1CCC(N(Cc2ccc(-c3ccc(C(F)(F)F)cc3)cc2)C(=O)Cn2c(CCc3cccc(F)c3F)cc(=O)c3c2CCC3)CC1.O=C(O)C(O)C(O)C(=O)O — higher, 85%
- Br.CCOc1ccc(CCCON2C(=N)N=C(N)NC2(C)C)cc1 — higher, 93%
- CC1(C)CNCc2cc(NC(=O)/C=C/c3ccc(Cl)cc3)ccc21.Cl — lower, 26%
- O=C(O)C(F)(F)F.O=S(=O)(NCCN1CCCC1)c1ccc(-c2cccc(CNCc3ccsc3)c2)s1 — lower, 43%
- CN1CCN(CCCN(Cc2csc(-c3ccc(CNCc4ccccc4)cc3)n2)S(=O)(=O)c2ccccc2Cl)CC1.O=C(O)C(F)(F)F — higher, 81%
- O=C(NCc1ccc(Cl)cc1)c1ccc(CN2CCCN(CC3CCCCC3)CC2)cc1.O=C(O)C(F)(F)F — lower, 5%
- COc1ccc2nc(NC(N)=NC(=O)Nc3ccccc3)nc(C)c2c1 — lower, 15%
- Cc1cccc2nc(-c3ccc(-c4ccc(CN5CCCCC5CO)cc4)cc3)[nH]c12.O=C(O)C(F)(F)F (stereo unspecified) — higher, 76%
- O=C(NCCCCN1CCC(c2c[nH]c3ccccc23)CC1)c1ccc(-c2ccc(C(F)(F)F)cc2)cc1 — lower, 22%
- N#Cc1cccc(NC(=O)Nc2cccc(-c3cccc(-c4nc5cc(F)ccc5[nH]4)c3)c2)c1 — higher, 66%
- COc1c(C2CCN(CCCCNC(=O)c3cc(-c4ccc(C#N)cc4)n[nH]3)CC2)ccc2c1CCCC2 — lower, 15%
- O=C(/C=C/c1ccc(Cl)c(Cl)c1)NCCCCCN1CCC(CCNC(=O)c2snnc2-c2ccccc2)CC1 — lower, 1%
- COc1ccc(Nc2nc(N/N=C/c3ccc(O)cc3)nc(Nc3ccc([N+](=O)[O-])cc3)n2)cc1 — lower, 16%
- CCCN(CC)CCOC(=O)c1ccccc1 — lower, 1%
- CC(C)C[C@H](NC(=O)c1cc2ccccc2s1)C(=O)N[C@H]1CCN(Cc2ccc(I)c(OCCN3CCCC3)c2)C1.O=C(O)C(F)(F)F — higher, 88%
- O=C(Cc1cccc(Cl)c1)Nc1cccc(-c2c[nH]c3nc(Nc4cccc(OCc5ccccc5)c4)ncc23)c1.O=C(O)C(F)(F)F — higher, 56%
- NC1CCN(Cc2cccc(-c3ccc(-c4nc5cc(F)ccc5[nH]4)cc3)c2)C1.O=C(O)C(F)(F)F (stereo unspecified) — higher, 99%
- CCc1cn2c3c(cc(C(=O)N[C@@H](Cc4ccccc4)[C@H](O)CNC(C)C)cc13)N(C)S(=O)(=O)C2.O=CO — higher, 98%
- COc1ccc2nccc(N3CCC(NCCNCc4ccc5c(n4)NC(=O)CO5)C3)c2n1.Cl (stereo unspecified) — lower, 47%
- COc1ccc(Br)cc1/C=C/C(=O)Nc1ccc(C2CCN(C)CC2)cc1.O=CO — higher, 61%
- Cc1cccc2nc(-c3ccc(-c4cccc(CN5CCC(N)C5)c4)s3)[nH]c12.O=C(O)C(F)(F)F (stereo unspecified) — higher, 78%
- Cc1cccc2nc(-c3ccc(-c4cccc(NC(=O)c5cnn6cccnc56)c4)cc3)[nH]c12 — lower, 29%
